# aSyn rescue = qHTS of alpha-syn Inhibitors. AID 652106, 2013. Potency, µM (doses to about 46.1 µM), without a hit: at the top dose growth rescue (activation), most hits filed as activators. 370,000 tested, 0.14% active. Yeast expressing alpha-synuclein, growth rescue, BacTiter-Glo, 24 h; note: % of control where 0% means no effect; nearly all actives have a fitted effect of over 65% in size
#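 Screening used galactose-induced yeast with toxic alpha-synuclein levels, exposed to compound for 24 hr at 30 deg C. Cell growth, read with BacTiter-Glo luminescence, gave the measured signal.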
# Mito fusion yeast = qHTS Assay for Small Molecule Inhibitors of Mitochondrial Division or Activators of Mitochondrial Fusion; Potency, µM (series often up to 46.1 µM), for inactives: at the top dose growth rescue (activation), usual class: activators; AID 485298, 2010; S. cerevisiae fusion-defective mutant growth rescue, CellTiterGlo 48 h; 320,000 tested, 0.23% active; note: % of control where 0% means no effect; nearly all actives have a fitted effect of over 45% in size
#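 Growth-rescue viability read-out: after 48 h at the non-permissive 37C in glycerol/ethanol YPEG, yeast mitochondrial fusion mutants are measured by CellTiterGlo luminescence; compounds (23 nl pinned per well) restoring growth score as division inhibitors or fusion activators.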
# TDP-43 yeast inh = qHTS of TDP-43 Inhibitors. TDP-43 expressing yeast growth rescue, BacTiter-Glo, 24 h. Potency, µM (highest dose often 46.1 µM), inactives show at the highest dose growth rescue (activation), actives largely listed as activators. 410,000 tested, 1.8% active. AID 652104, 2013; note: % of control where 0% means no effect; nearly all actives have a fitted effect of over 50% in size
#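 In this qHTS, compounds that restore growth of yeast expressing TDP-43 appear as activators. Cells (OD600=0.02, galactose medium, raffinose-pregrown) are incubated with compound 24 hr at 30 deg C and growth is quantified by BacTiter-Glo.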
# FUS yeast rescue = qHTS for Suppressors of FUS Proteinopathy: Primary screen using FUS-linked yeast assay | S. cerevisiae FUS-expressing, growth rescue, OD600, 24 h | Potency, µM (titrated, usually from 76.6 µM), hits mostly activators | 390,000 tested, 0.24% active | AID 1347120, 2019;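 note: plate controls were DMSO vehicle for no effect and reference control for full effect; nearly all actives have a fitted effect of over 55% in size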
#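 Cultures pregrown in 2.5% raffinose medium are shifted to minimal medium containing 2% galactose to express toxic FUS. Compounds are tested at several concentrations. After 24hr at 30C, growth is quantified at 600 nm absorbance.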
# Abeta rescue = qHTS for compounds that reverse cellular toxicity of Amyloid beta (A-beta) peptide in yeast: Primary Screen. yeast expressing A-beta42, growth rescue, OD600, 48 h; response scale: 0% DMSO, 100% iron-clioquinol control. Potency, µM (series often up to 46.1 µM), hits mostly activators. 410,000 tested, 0.063% active; note: nearly all actives have a fitted effect of over 55% in size
#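 Growth rescue measured by 600 nm absorbance after 48 h yeast culture at 30 C with compound. Values normalized between DMSO and an equimolar ferric chloride plus clioquinol control.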
# An asterisk follows results filed as active; i = inactive; ? = inconclusive; . = no result shown; ! = not active in a repeat; [ ] = dose if it differs, or a comment. Rows were chosen to be rich in hits. Some 2.2% of all compounds tested hit in one or more screens of this group. Calls come from the whole dose curve; as a rule, active = well fitted curve in the direction sought with a large enough effect; inconclusive = small, poorly fitted or top-dose-only effect, or another doubt; inactive = no such curve, though single readings can be large; an effect the other way counts as inactive or inconclusive. Potency is the fitted concentration of half-maximal effect.
SMILES,aSyn rescue,Mito fusion yeast,TDP-43 yeast inh,FUS yeast rescue,Abeta rescue
COC(=O)c1cc(-c2cnc(OC)nc2OC)c(=O)n2c1CCC2,.,.,.,i,.
COc1ccc(C(O)c2nc(-c3ccncc3)cs2)cc1 (stereo not drawn),7%,.,?,i,i
CC(=O)c1ccc(N2C(=O)N(Cc3cccc(C(F)(F)F)c3)c3ccccc3S2(=O)=O)cc1,.,.,23%,i,i
Cc1ccccc1Cn1nnc(-c2ccc3c(c2)OCO3)n1,7%,8%,-6%,i,i
Cc1ccc2c(c1)[C@H]1[C@H](CO2)[C@H](c2ccccc2)[C@]2(C)C(=O)N(Cc3ccc(F)cc3)CC(=O)N12,0%,.,21%,i,16µM*
CC(=O)N1CCN(CCS(=O)(=O)c2cc(Cl)ccc2Cl)CC1,-6%,.,?,i,i
COc1ccc(CCNC(=O)CCCn2nc(C)c3sc4ccccc4c3c2=O)c(OC)c1,.,.,9%,i,i
COc1ccccc1N1CCN(C(=O)c2cc(=O)c3c(C)cc(C)cc3o2)CC1,-3%,?,25µM*,i,i
CCN(CC)C(=O)c1sc2c(c1C)c(=O)n(-c1ccc(OC)cc1OC)c(=O)n2CC(=O)c1ccc(Cl)cc1,.,.,6%,20µM*,i
COc1ccc(N(Cc2nnc3n2CCCCC3)C(=O)Nc2cccc(C)c2)cc1Cl,1%,.,?,i,i
Fc1cccc(Cc2c(-c3ccco3)nc3c(Cl)cc(C(F)(F)F)cn23)c1,12%,.,13µM*,i,i
Fc1ccc(Br)cc1C1C=C(c2cccnc2)Nc2ncnn21 (stereo not drawn),1%,9%,25µM*,i,i
Cc1ccc(C(=O)NC2CCSC2=O)cc1 (stereo not drawn),-4%,4%,-20%,i,i
CCNC(=O)n1nccc1C(C)Oc1ccccc1 (stereo not drawn),1%,1%,11µM*,i,i
Cc1ccc(Sc2ccc(NC(=O)CCl)cc2)cc1C,-35%,14µM*,?,i,i
O=C(COC(=O)/C=C/c1ccco1)NCc1ccco1,6%,-3%,3%,i,i
COc1cccc(/C=C/c2ccc3cccc(O)c3n2)c1OC,18µM*,11%,14µM*,i,i
C[C@@H]1CN([C@H](C)CO)C(=O)c2c(c3ccccc3n2C)-c2ccccc2CO[C@@H]1CN(C)C(=O)Nc1ccccc1C(F)(F)F,-5%,.,20µM*,i,i
O=C(NCc1ccc2c(c1)CCN2C(=O)c1ccc(F)cc1)c1cc2ccccc2[nH]1,.,.,32µM*,i,i
CCC(C)NC(=O)CCCc1nnc2n(CC(C)C)c(=O)c3sccc3n12 (stereo not drawn),.,.,12%,i,i
COc1cc(OC)c(OC)cc1/C=C1\CC(C)C/C(=C\c2cc(OC)c(OC)cc2OC)C1=O (stereo not drawn),-13%,1%,18%,25µM*,i
Cc1ccc(-n2c(C)cc(C(=O)CN3CCOCC3)c2C)cc1C,-6%,1%,-11%,i,i
O=C(N/N=C\c1ccc(Cl)s1)C1COc2ccccc2O1 (stereo not drawn),1%,1%,18µM*,i,?
Cc1c(C(=O)NCCSCc2ccc(F)cc2)cnn1-c1ccc(Cl)cc1,11%,-7%,13µM*,i,i
Cc1ccc(CN2CCCCC(NC(=O)c3ccc(C)cc3)C2=O)cc1 (stereo not drawn),.,.,.,i,.
SMILES,aSyn rescue,Mito fusion yeast,TDP-43 yeast inh,FUS yeast rescue,Abeta rescue
Cc1[nH]c2ccccc2c1C(c1ccccc1)c1ccc(Cl)s1 (stereo not drawn),.,.,35µM*,i,?
O=C1/C(=C/c2ccccc2O)SC(=S)N1Cc1cccnc1,-16%,0%,13µM*,i,i
O=C1c2ccccc2-c2onc3ccc(N4CCCC4)c1c23,-18%,-3%,-17%,?,i
CCC[C@H]1[C@@H](NC(=O)C2CCC2)CC[C@@]23CCCN2C(=O)CCC[C@@H]13,.,.,.,i,.
COc1ccc(N2C(=O)CS(=O)(=O)C23C(=O)N(Cc2ccccc2F)c2ccccc23)cc1Cl (stereo not drawn),1%,.,17%,i,i
Fc1ccccc1N1CCN(c2nc(-c3cccs3)nc3ccccc23)CC1,4%,5%,14µM*,i,i
O=C(Nc1ccc(Cl)cc1)N1CCC(c2ccccc2)C1 (stereo not drawn),1%,-2%,11µM*!,i,i
COC(=O)[C@]12C[C@H](CC(=O)NCCC(C)C)C(=O)N(Cc3ccccc3)C1=C[C@H](COCc1ccccc1)O[C@@H]2C,.,.,.,i,.
COc1ccccc1N1CCN(C(=O)Cn2c(=O)nc(-c3ccccc3)c3cc(Cl)ccc32)CC1,.,.,17%,i,i
COc1cccc(OCc2nc3ccccc3n2Cc2ccccc2C)c1,.,.,22µM*,i,?
COc1ccc(NC(=O)c2noc(C(C)C)c2[N+](=O)[O-])cc1,0%,0%,5%[0.397 µM],i,i
O=C(O)c1cccnc1C(=O)N1CCc2c([nH]c3ccccc23)C1C(F)(F)F (stereo not drawn),-1%,-2%,-7%,i,i
CC(=NCc1cccc(Cl)c1)c1nc(-c2ccco2)oc1O,-2%,.,11µM*,i,i
CCOC(=O)c1ccccc1NC1c2ccccc2C(=O)N1C1CCN(C(=O)OCC)CC1 (stereo not drawn),-1%,35µM*,20%,i,i
COc1ccc(OC)c(CCNC(=O)C2=C(C)C(=O)OC23CCC(C)CC3)c1 (stereo not drawn),.,.,22%,i,i
COC(=O)c1c(-c2ccc(Br)cc2)noc1N,-3%,0%,20µM*,i,i
COc1ccc(C2=C(C(C)=O)Sc3nnc(-c4ccc(Cl)cc4)n3N2C(C)=O)cc1OC,.,.,22%,i,i
COc1cccc(C(=O)NCCN2C(=O)C3C4C=CC(C4)C3C2=O)c1 (stereo not drawn),.,.,.,i,.
COc1cc(N(C)C)c(OC)cc1/C=C/c1ccnc2ccccc12,-15%,.,.,.,.
O=C(C1CCN(c2cncnc2)CC1)N1CCOCC1,.,.,.,i,.
O=C(OC12CCCN(C1)/C(=C/c1ccccc1)C2)c1cccc(F)c1 (stereo not drawn),.,.,.,i,.
CCOc1cc(-c2c(C#N)c(N)nc3c2CCc2ccccc2-3)ccc1O,14%,13%,28%,i,i
Cc1nc(COc2ccccc2Cl)sc1-c1ccnc(N)n1,13%,4%,11µM*,i,i
Cc1ccc(C(=O)Nc2ccccc2)cc1S(=O)(=O)Nc1ccc(Br)cc1,.,.,13µM*,i,i
Cc1ccc2c(c1)c1c(n2CC2COC(C)(C)O2)C(=O)CCC1 (stereo not drawn),0%,-1%,13µM*,i,i
Cc1ccc(C)c(OCCC(=O)N2CCN(S(=O)(=O)c3cc(F)ccc3F)CC2)c1,0%,3%,18µM*,i,i
Cc1cc(NCc2ccccn2)n2ncc(-c3ccc(Cl)cc3)c2n1,5%,5%,13%[1.82 µM],i,i

# Screening results: PubChem BioAssay, National Center for Advancing Translational Sciences (NCATS)
